14-3-3 PPI – modulators of 14-3-3 gamma protein binding, primary screen, biochemical, fluorescence polarization; FP, 14-3-3gamma / TMR-pS259-Raf peptide binding; inhibition, % at 40 µM; actives 0.19% (n = 160,000); in the data active = inhibition above about 30%;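 also: 0% = protein plus tracer without compound and 100% = blank with tracer alone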
Target sequence (P61981 whole entry, looked up): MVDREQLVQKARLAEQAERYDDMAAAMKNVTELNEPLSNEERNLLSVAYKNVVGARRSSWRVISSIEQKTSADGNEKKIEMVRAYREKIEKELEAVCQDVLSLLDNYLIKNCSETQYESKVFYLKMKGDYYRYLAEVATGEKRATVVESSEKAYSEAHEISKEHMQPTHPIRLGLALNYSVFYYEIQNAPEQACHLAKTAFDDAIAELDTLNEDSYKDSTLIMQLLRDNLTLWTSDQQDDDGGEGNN
The depositor's hits bear a star. This is one part of a sample in which hits are shown more often than they occur.

SMILES	14-3-3 PPI
CCC1=C(C)C(c2ccccc2)NC(=S)N1 (stereo not drawn)	2
NCCNc1ccc2c3c(cccc13)C(=O)N(c1ccc(Cl)cc1)C2=O	63*
COc1ccccc1N1CCN(C(=O)CN(c2ccc(Br)cc2)S(=O)(=O)c2ccc(C)cc2)CC1	2
CCOC(=O)C(CC(=O)O)N1CCCCC1 (stereo not drawn)	36*
O=C1c2ccccc2C(=O)N1c1ccc(Cl)cc1	0
O=C1c2ccccc2C(=O)c2c1ccc1c(=O)o[nH]c21	73*
COCCOC(=O)C1=C(C)NC2=C(C(=O)C(C(=O)OC)C(C)C2)C1c1coc2ccccc2c1=O (stereo not drawn)	-7
CCSC1(SCC)N=C(N)C2(C#N)C(c3ccccc3)NC(C)=C(C)C12C#N (stereo not drawn)	-6
COC(=O)C1=C(C)NC(C)=C(C(=O)OC)C1c1ccc(-c2ccc(Cl)cc2)o1	-21
O=C(COC(=O)c1ccc(Cl)cc1)c1ccc([N+](=O)[O-])cc1	1
Nc1c(C(=O)c2ccccc2)sc2nc(-c3ccccc3)cc(C(F)(F)F)c12	60*
O=C(O)c1ccc2c3c(ncnc13)-c1ccccc1C2=O	40*
N#Cc1c(N=Cc2cc([N+](=O)[O-])ccc2Cl)sc2c1CCCC2	1
CCn1c2ccccc2c2cc(NC(=O)c3c(-c4ccccc4Cl)noc3C)ccc21	-2
O=C(CCCCC(=O)Nc1ccc(Cl)cc1)Nc1ccc(Cl)cc1	-10
O=C1c2ccccc2-c2ncnc3cccc1c23	-5
Cc1ccc(N2C(=O)CC(NCc3ccccc3F)C2=O)cc1 (stereo not drawn)	-2
COc1ccc2nc(C)cc(Nc3ccc(F)cc3)c2c1	-66
CCS(=O)(=O)N1N=C(c2ccc(NS(C)(=O)=O)cc2)CC1c1ccc(F)cc1 (stereo not drawn)	92*
O=C(c1cc2nc(-c3ccco3)cc(C(F)(F)Cl)n2n1)N1CCCCCC1	-10
COc1cccc(-c2ccc3c(N)c(C(=O)c4ccc(Cl)cc4)sc3n2)c1	-3
COC(=O)Cn1c2ccccc2c2nc3ccccc3nc21	-5
CCCOc1ccc(C2/C(=C(/O)c3ccccc3)C(=O)C(=O)N2CCCN(C)C)cc1OC (stereo not drawn)	35*
O=C(CSc1ncnc2sc(-c3ccccc3)cc12)N1CCOCC1	-2
O=C(CNS(=O)(=O)c1cccs1)NC1CCCC1	-11
SMILES	14-3-3 PPI
Nc1c(C(=O)NCCc2ccccc2)sc2nc(-c3ccccc3)cc(C(F)(F)F)c12	-2
Cc1ccc(C)c(NC(=O)C(=O)NCCCO)c1	5
CCN(CC)c1ccc2cc(C(=O)Nc3ccccn3)c(=O)oc2c1	7
CCN(CC)CCCNC(=O)c1cc2cc3ccc(OC)cc3nc2o1	16
COc1ccc(Nc2cc(C)nc3ccccc23)cc1	38*
CCN(CC)c1ccc2cc(C(=O)Nc3ccc(C)cc3)c(=O)oc2c1	-9
COc1ccc(N=Cc2cc([N+](=O)[O-])cc(Br)c2O)cc1OC	9
O=C(Nc1ccccc1Cl)c1ccc(F)c(S(=O)(=O)N2CCCc3ccccc32)c1	31*
Cc1ccc(C(=O)NCCNC(=O)c2ccncc2)cc1	0
CNc1ccc(C(=O)Nc2cc(C(F)(F)F)ccc2N(C)C)cc1[N+](=O)[O-]	-4
COc1ccc(-c2n[nH]c3c2C(c2ccc(OC)cc2)N(c2ccc(Br)cc2)C3=O)cc1 (stereo not drawn)	0
COc1ccc(N(CC(=O)Nc2ccccc2)S(=O)(=O)c2ccccc2)c(OC)c1	4
O=C1C2C3C=CC(C3)C2C(=O)N1c1ccc2c(c1)OCCO2 (stereo not drawn)	-7
O=C(O)C1Cc2c([nH]c3ccccc23)C(c2ccccc2)N1 (stereo not drawn)	5
COC(=O)c1sc2nc(-c3ccncc3)cc(C(F)(F)F)c2c1N	-38
CC(=O)N(C)c1ccc(N2CCOCC2)c2c1C(=O)c1ccccc1C2=O	-15
COCCCNC(=O)CN1C(=O)c2ccccc2C1=O	-2
O=c1nc(Sc2ccccc2)nc(N2CCOCC2)[nH]1	-6
Cc1ccc(CNC(=O)c2ccc(CNS(=O)(=O)c3ccc(C)cc3)cc2)cc1	-6
Cc1sc(NC(=O)c2cccc([N+](=O)[O-])c2)c(C#N)c1C	-1
COc1ccc(Cl)cc1NC(=O)CSc1nc(-c2cccs2)nc2c1c(=O)n(C)c(=O)n2C	1
Cc1ccc(NC(=O)c2ccccc2C)cc1I	-6
COC(=O)c1cc(NC(=O)CCn2c(=S)oc3ccccc32)cc(C(=O)OC)c1	-1

Assay outcomes as filed in PubChem BioAssay.
